About 79,000 compounds went through this panel and 15% of them were active in at least one assay; those are over-represented in the sample as a whole. Unmarked numbers belong to inactive results. The source made the active and inactive calls. Rule as the data show it: active = growth inhibition above about 70%; inactive = the rest.
What was measured:
[1] = NCI Yeast Anticancer Drug Screen. Data for the rad50 strain (AID 155);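 also: 0% = growth of vehicle-only cultures of the same strain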; conditions: S. cerevisiae rad50 strain growth inhibition, hits give high values
In short: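 Inhibition values express reduced yeast growth in compound-treated cultures relative to vehicle-treated controls.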

[2] = NCI Yeast Anticancer Drug Screen. Data for the mec2-1 strain (AID 157); conditions: S. cerevisiae mec2-1 strain, hits give high values
In short: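 Cells of the genetically defined mec2-1 yeast strain are incubated with test compound. Inhibition of growth is calculated against vehicle-treated controls.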

[3] = NCI Yeast Anticancer Drug Screen. Data for the sgs1 mgt1 strain (AID 161);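 also: 0% = growth of cultures given vehicle only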; conditions: S. cerevisiae sgs1 mgt1 strain, hits give high values
In short: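 Genetically altered yeast, compound exposure, growth inhibition relative to vehicle.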

[4] = NCI Yeast Anticancer Drug Screen. Data for the cln2 rad14 strain (AID 165);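 also: 0% = growth equal to vehicle treated cultures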; conditions: S. cerevisiae cln2 rad14 strain, hits give high values
In short: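 The screen exposed genetically defined yeast (cln2 rad14) to test compounds and scored growth inhibition relative to vehicle-treated controls.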

[5] = NCI Yeast Anticancer Drug Screen. Data for the bub3 strain (AID 167); conditions: S. cerevisiae bub3 mutant strain, hits give high values
In short: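 Steps: expose the mutant yeast strain to compound; grow alongside vehicle-treated cultures; measure growth; express inhibition against the vehicle cultures.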

[6] = NCI Yeast Anticancer Drug Screen. Data for the mlh1 rad18 strain (AID 175); conditions: S. cerevisiae mlh1 rad18 strain growth inhibition, hits give high values
In short: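 Compound-treated yeast growth, normalised to vehicle controls. Strain bears defined DNA repair mutations.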

[7] = at 5.0 µM (retest, dose inferred, filed as 0.5)
[8] = at 50.0 µM (retest, dose inferred, filed as 5.0)

| SMILES | growth inhibition [1, 7] | growth inhibition [1, 8] | growth inhibition ([1]; at 50.0 µM) | growth inhibition [2, 7] | growth inhibition [2, 8] | growth inhibition ([2]; at 50.0 µM) | growth inhibition [3, 7] | growth inhibition [3, 8] | growth inhibition ([3]; at 50.0 µM) | growth inhibition [4, 7] | growth inhibition [4, 8] | growth inhibition ([4]; at 50.0 µM) | growth inhibition [5, 7] | growth inhibition [5, 8] | growth inhibition ([5]; at 50.0 µM) | growth inhibition [6, 7] | growth inhibition [6, 8] | growth inhibition ([6]; at 50.0 µM) |
| --- | --- | --- | --- | --- | --- | --- | --- | --- | --- | --- | --- | --- | --- | --- | --- | --- | --- | --- |
| O=C(CBr)c1ccc2cc(Br)c3ccccc3c2c1 | 55% | 94% (active) | 64% | 84% (active) | 96% (active) | 44% | 98% (active) | 95% (active) | 68.5% | 16% | 92% (active) | 46.1% | 81% (active) | 94% (active) | 41.1% | 83% (active) | 95% (active) | 61% |
| CCN(CC)CCOc1ccc(/C=C(\C#N)c2ccc(OC)cc2)cc1 | 24% | 83% (active) | 74.5% (active) | 17% | 96% (active) | 62.5% | 40% | 97% (active) | 85.9% (active) | 34% | 90% (active) | 82.8% (active) | 44% | 95% (active) | 68.5% | 24% | 84% (active) | 75.8% (active) |
| COc1ccc(C2CC(CO)ON2c2ccccc2)cc1 (centres undefined) | -17% | 7% | 98% (active) | -14% | -9% | 98.5% (active) | -1% | -15% | 98.4% (active) | -23% | -18% | 97.9% (active) | -21% | -33% | 98.5% (active) | -6% | 1% | 98.8% (active) |
| ClCc1nnc2n1-c1ccc(Cl)cc1SC2 | 3% | 68% | 12.4% | 0% | 64% | 25.9% | -21% | 66% | 35.3% | 13% | 88% (active) | 6.15% | 3% | 92% (active) | 20.9% | -20% | 87% (active) | 24.1% |
| CSC(=S)N/N=C(\C)c1nccnc1C | 5% | 98% (active) | 98.7% (active) | 7% | 99% (active) | 98.9% (active) | 3% | 98% (active) | 98.7% (active) | -10% | 97% (active) | 98% (active) | 21% | 98% (active) | 99% (active) | 5% | 98% (active) | 98.9% (active) |
| O=[N+]([O-])c1cccc(S(=O)(=O)N/N=C/c2cc(I)cc([N+](=O)[O-])c2O)c1 | 5% | 6% | 25.1% | 5% | 2% | 13.1% | 10% | 11% | 34.5% | -1% | 2% | 7.85% | 2% | -1% | 4.7% | 6% | 8% | 45.9% |
| CN(C)/N=C(/CC(O)(C(F)(F)F)C(F)(F)F)c1ccc([N+](=O)[O-])cc1 | 25% | 20% | -4.65% | 19% | 11% | -8.95% | 19% | 22% | 35.6% | 12% | 12% | -18.6% | 15% | 7% | -12.9% | 25% | 21% | -16.4% |
| CN1CCN(CCOC(=O)N2c3ccccc3Sc3ccccc32)CC1 | 1% | 1% | 9.45% | 2% | -2% | -13.2% | -1% | 2% | 45.5% | 0% | 1% | -13.9% | -2% | -4% | 15.6% | -4% | -3% | 4.4% |
| COC(=O)C12CCC(=O)C(C)=C1CCC(OC)(OC)C2 (centres undefined) | -5% | 4% | 95.2% (active) | -10% | 6% | 16.9% | 7% | 17% | 66.5% | -2% | -7% | -1% | -2% | -3% | 61.8% | 10% | 11% | 82.3% (active) |
| CC(C)C1(c2ccccc2)C(=O)c2ccccc2C1=O | -6% | 42% | 71.8% (active) | -7% | 50% | 77.5% (active) | -5% | 73% (active) | 84.7% (active) | 2% | 10% | 68.2% | -11% | 14% | 79.2% (active) | -8% | 37% | 46.1% |
| CCCCCCCN(CCCCCCC)CC(O)c1ccc2ccc3ccccc3c2c1 (centres undefined) | 19% | 76% (active) | 68.2% | 8% | 73% (active) | 62% | 36% | 85% (active) | 81.2% (active) | 13% | 59% | 38% | 16% | 78% (active) | 59.4% | 12% | 78% (active) | 79.2% (active) |
| CC(=Nc1ccc(N(C)C)cc1)c1ccccc1 | -8% | 60% | 69.7% | -11% | 78% (active) | 54.8% | -5% | 70% (active) | 46% | -26% | 53% | 45.4% | -15% | 88% (active) | 71.7% (active) | -15% | 78% (active) | 71% (active) |
| FC(F)(F)c1[nH]nc(-c2cc3ccccc3o2)c1N=NN1CCOCC1 | 99% (active) | 99% (active) | 99.2% (active) | 100% (active) | 99% (active) | 99.5% (active) | 100% (active) | 99% (active) | 99.5% (active) | 99% (active) | 99% (active) | 99.6% (active) | 100% (active) | 99% (active) | 99.5% (active) | 100% (active) | 99% (active) | 99.5% (active) |
| COC1C=COC2(C)Oc3c(C)c(O)c4c(O)c(c(C5SCCS5)c(O)c4c3C2=O)NC(=O)/C(C)=C\C=CC(C)C(O)C(C)C(O)C(C)C(OC(C)=O)C1C (centres undefined) | -3% | 96% (active) | 94.7% (active) | 1% | 97% (active) | 96.9% (active) | -5% | 34% | 41.5% | 14% | 97% (active) | 95% (active) | 2% | 99% (active) | 95.8% (active) | 4% | 97% (active) | 95.4% (active) |
| CCCC(O)C[N+](=O)[O-] (centres undefined) | 6% | 71% (active) | 48.2% | -1% | 6% | 13.2% | -2% | 9% | 15.2% | -1% | 1% | 4.5% | -1% | 4% | 13.5% | 0% | 14% | 11.8% |
| OCC(O)C(O)C(O)C(O)C(O)C(/C=N/Nc1ccccc1)=N/Nc1ccccc1 (centres undefined) | -1% | 81% (active) | 55.2% | -2% | 95% (active) | 29.2% | 0% | 50% | 35.2% | 0% | 71% (active) | 31.1% | 18% | 95% (active) | 56% | 8% | 92% (active) | 66.1% |
| Cc1cc(N)c2c(c1O)C(=O)c1ccccc1C2=O | -2% | 47% | 7.5% | -1% | 26% | 7.35% | -5% | 39% | -0.6% | 0% | 21% | 25.1% | -5% | 42% | 20.8% | -3% | 47% | 18.2% |
| C[C@H](CCC(=O)O)[C@H]1CC[C@H]2[C@@H]3[C@@H](O)C[C@@H]4C[C@H](O)CC[C@]4(C)[C@H]3CC[C@]12C | 14% | 97% (active) | 79.9% (active) | 7% | 96% (active) | 99% (active) | 19% | 99% (active) | 81.3% (active) | -1% | 97% (active) | 76.5% (active) | 21% | 99% (active) | 98.5% (active) | 12% | 99% (active) | 88.7% (active) |
